# HCV inh = inhibitors of hepatitis C virus infection | Huh7.5.1 HCVcc-Cre infection, luciferase reporter, 44 h | AID 651820 | actives 3.4% (n = 340,000) | Potency, µM (top dose mostly 41.8 µM), inactives show top-dose activity change, negative = inhibition, most hits filed as inhibitors; active = well fitted inhibition curve with a large enough effect; inconclusive = small, poorly fitted or top-dose-only effect, or another doubt; inactive = no such curve, though single readings can be large or run the other way; note: potency is the fitted concentration of half-maximal effect; % is set by controls: 0 for no effect and ±100 for the full control effect
#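 Infectious HCVcc-Cre (~0.5 moi) was added to cells just after compound, with cells seeded 4 h earlier at 1,000 per well. Luciferase activity after 44 h culture reported infection; substrate was incubated 15 min at room temperature before reading.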
# FMDV inh = antivirals against foot and mouth disease virus | actives 1.2% (n = 410,000) | FMDV antiviral cell-based qHTS | Potency, µM (highest dose often 57.9 µM), inactives show top-dose activity change, negative = inhibition, usual class: inhibitors; calls by dose curve; tested in HEK293T cells; note: read-out not given here; potency is the fitted concentration of half-maximal effect; % is set by controls: 0 for no effect and ±100 for the full control effect; nearly all actives have a fitted effect of over 45% in size
# Shiga toxin inh = inhibitors of Shiga toxin in Vero cells | Vero cells, Shiga toxin protein synthesis inhibition reporter | AID 2315 | actives 9.2% (n = 290,000) | inhibition, % at 38.7 µM; in the data active = inhibition mostly above about 28%, no sharp cut-off; inactive = mostly below about 43%; note: 0% is about no effect
# CHX counter = counter-screen for Shiga toxin inhibitors: cycloheximide protein synthesis inhibition | cell reporter, cycloheximide protein synthesis inhibition counterscreen | max response, % | actives 12% (n = 300,000) | AID 2314; in the data active = max response mostly above about 13%, no sharp cut-off; inactive = mostly below about 14%; note: read at 38.3 µM for the half of the compounds with a filed dose; 0% is about no effect
# Lassa entry inh = blocks Lassa virus binding to or entry into cells; Lassa virus pseudotype entry inhibition, cell reporter; Potency, µM (top dose mostly 37.9 µM), without a hit: at the top dose activity change, negative = inhibition, usual class: inhibitors; actives 1.2% (n = 300,000); AID 540256; calls by dose curve; tested in HEK293 cells; note: potency is the fitted concentration of half-maximal effect; % is set by controls: 0 for no effect and ±100 for the full control effect; nearly all actives have a fitted effect of over 50% in size
# Marburg entry inh = inhibitors of Marburg virus binding or cell entry. Marburg virus pseudotyped entry inhibition, cell reporter. Potency, µM (doses to about 37.8 µM), inactives show at the highest dose activity change, negative = inhibition, hits mostly inhibitors. actives 1.8% (n = 300,000). AID 540276; calls by dose curve; tested in HEK293 cells; note: potency is the fitted concentration of half-maximal effect; % is set by controls: 0 for no effect and ±100 for the full control effect
# * marks the source's active call; other numbers are inactive results; ? = inconclusive; · = no result shown; + = active, no number; ! = not active in a repeat; [ ] = remark or other dose. The list is not random: actives were taken first. Their share in the collection is about 13%.
SMILES,HCV inh,FMDV inh,Shiga toxin inh,CHX counter,Lassa entry inh,Marburg entry inh
CC(=O)Nc1ccc(/C=C(\C#N)C(N)=O)cc1,5.8%,14.7%,16.1,11.0,-9.9%,?
Cc1cc(NC(=O)c2ccc3c(c2)C(=O)N(c2cccc(C)c2C)C3=O)no1,·,?,-9.8,-3.1,3.3%,6.0%
CN=C(Nc1cc(Cl)ccc1Cl)SC1CC(=O)N(c2ccc(C(=O)OC)cc2)C1=O (centres undefined),?,-16.8%,1.8,-2.3,?,-19.1%
COc1ccc(-c2cc(C(=O)NNC(=O)c3csc(N4CCOCC4)n3)c3ccccc3n2)cc1OC,10µM*,-16.5%,·,·,-8.5%,?
[N-]=[N+]=CC(=O)C(O)(c1ccccc1)C(Cl)c1ccccc1 (centres undefined),?,0.0%,·,·,·,·
COc1ccc(NC(=O)CSc2nc3ccccc3nc2N2CCCCC2)cc1,-23.7%,-26.8%,0.6,-2.3,16.1%[46.1 µM],-16.7%[46.1 µM]
CN(C(=O)c1ccc(NC(=O)Cc2cccc(NC(=O)C3CCN(C(=O)C4CCC4)CC3)c2)cc1)C1CC1,2.0%,5.2%,·,·,·,·
O=C(Nn1cnc2ccccc2c1=O)c1ccccc1Cl,2.5%,·,28.7,16.9*,11.0%,29.0%
COCCN(CCOC)C(=O)COC(=O)c1ccc(Cl)c(S(=O)(=O)N(C)c2ccccc2)c1,-1.2%,-25.2%,-1.1,1.8,-0.7%,?
COC(=O)CN1C(=O)C(O)(CC(=O)c2ccc(C)cc2)c2ccccc21 (centres undefined),6.9%,0.0%,15.8,-2.8,-4.8%,35.3%
Cc1onc(-c2ccccc2)c1C(=O)N/N=C/C(Br)=C/c1ccccc1,?,-9.0%,-3.7,-0.7,?,?
CC1(C)CC(=O)C(C=NCc2ccc3c(c2)OCO3)=C(O)C1,15.4%,0.0%,-3.5,+,-8.2%,?
COc1cccc(NC(=S)NC(=O)Cc2ccccc2)c1,3.5%,60.6%,·,·,·,·
COCCn1c(-c2ccc(SC)cc2)nc2c1c(=O)[nH]c(=O)n2CC(C)C,-9.3%,24.3%,25.5,24.4*,?,-10.2%[46.1 µM]
COc1ccc(NC(=O)c2cccc(NS(=O)(=O)c3ccccc3)c2)cc1,-23.3%,31.5%,·,-1.1,·,·
O=C(CSc1nnc(C2COc3ccccc3O2)o1)NC1CCCCC1 (centres undefined),-16.7%,18.5%,39.0,20.0*,·,·
CCCCOC(=O)c1sc2nc(C)cc(C)c2c1N,?,52.7%,47.8*,27.1*,?,?
NS(=O)(=O)c1ccc(CNC(=O)/C=C/c2c(F)cccc2Cl)cc1,-0.7%,16.1%,11.7,-3.8,-3.1%,8.2%
COC(=O)CN(c1ccccc1)S(=O)(=O)c1ccccc1,20.1%,·,19.2,1.0,23.0%,4.3%
COc1ccc2cc(CN(CC3CCCO3)S(=O)(=O)c3ccc(C(C)=O)cc3)c(=O)[nH]c2c1 (centres undefined),-1.1%,·,63.5*,19.3*,-0.1%,14.4%
OCc1cn(-c2ccccc2)nc1-c1ccc2c(c1)OCCO2,11.2µM*,-19.4%,101.1*,45.0*,?,?
C=CCn1c(NCc2ccccc2O)nc2ccccc21,-11.0%,41.2%,·,21.5*,26.4%,3.3%
O=C(NCCNC(=O)c1cc(OCC(F)(F)F)ccc1OCC(F)(F)F)Nc1ccc(OC(F)(F)F)cc1,?,-23.4%,-1.3,-5.4,-10.0%,-22.9%
COC(=O)CCC(=O)N1CN2CN(C(=O)CCC(=O)OC)CC([N+](=O)[O-])(C2)C1,5.6%,-9.7%,18.1,0.6,·,·
CC(C)Oc1ccc2ccccc2c1CNC[C@H]1O[C@@H](n2ccc(=O)[nH]c2=O)[C@H](O)[C@@H]1O,·,-9.4%,·,·,·,·
SMILES,HCV inh,FMDV inh,Shiga toxin inh,CHX counter,Lassa entry inh,Marburg entry inh
Cc1ccc(-c2csc(N3CCN(c4cc5c(cc4Cl)nc(C)n5CCN4CCCCC4)CC3)n2)cc1,?,-12.8%,1.9,-1.2,·,·
CN1C(=O)/C(=C2\SC(N3CCCCCC3)=NC2=O)c2ccccc21,?,47.1%,31.7,20.4*,?,29.8%
COc1cc([N+](=O)[O-])ccc1-c1ccc(/C=N/NC(N)=O)o1,-16.2%,-10.7%,18.1,-5.0,12.6%,7.8%[46.1 µM]
CCOC1=C/C(=C/c2c(N)n3nc(-c4ccccc4)sc3nc2=O)C=CC1=O,14.3%,-18.0%,-9.6,-2.7,?,?
CN1C(=O)C(CC(=O)Nc2ccc(F)cc2)N(CCCc2ccccc2)C1=S (centres undefined),-17.0%,?,-4.3,9.6,?,11.2µM*
CCC(=Nc1ccc(OC)cc1OC)c1c(O)n(C)c(=O)n(C)c1=O,?,31.6µM*,37.1,12.2,-17.2%,?
CCOC(=O)c1c(NC(=O)CSc2nc3cccnc3n2C)sc(C(C)=O)c1C,?,28.2µM*,-5.9,-3.2,-10.4%,10µM*
O=C(/C=C/c1ccc(F)cc1)Nc1nc2ccccc2[nH]1,0.9%,·,77.2*,36.9*,?,18.5%
COCC(=O)N1CCC[C@@]2(CCN(C(=O)Nc3cccc(C#N)c3)C2)C1,·,-7.2%,·,·,·,·
CCOC(=O)c1cccc(NC(=O)CSc2nc3cccnc3n2C)c1,?,17.8µM*,-5.3,1.5,?,?
O=C(NC1CCCC1)C(c1ccncc1)N(Cc1ccccc1)C(=O)c1ccc(-c2ccccc2)[nH]1 (centres undefined),?,-3.3%,27.3,13.3*,?,?
Cc1cc(O)cc(=O)n1C,6.8%,-8.9%,15.4,-6.5,-18.3%[46.1 µM],0.8%[46.1 µM]
Cc1ccc(C(=O)c2c[nH]cc2-c2ccccc2)cc1,-14.5%,5.2%,-32.2,17.0*,20.5%,-2.4%
O=C(CSc1nc2ccccc2s1)N1CCCCC1,-4.0%,·,123.7*,42.6*,20.1%,4.5%
CC(C)(C)S(=O)(=O)c1cnc(N2CCCCC2)nc1N,0.8%,12.9%,25.2,18.8*,11.6%,?
CCOc1ccccc1N(CC(=O)N/N=C/c1cc(Br)ccc1OC)S(C)(=O)=O,-16.6%,-29.0%,-4.2,-2.6,?,?
Cc1ccc(C(=O)NC(=S)Nc2ccc(NC(=O)c3cccc(Cl)c3)cc2)cc1,-10.6%,3.0%,-10.1,-0.4,2.31µM*,1.26µM*
CC(=O)NC(=S)Nc1ccc(NC(=S)NC(=O)c2cccs2)cc1,-5.1%,0.0%,-13.1,-4.2,·,·
Cc1ccc2[nH]c(-c3cccc(F)c3)cc(=O)c2c1,?,38.2%,+!,14.8*!,-13.5%,?
COc1ccc(/C=C/C(=O)NC(C)C)cc1Br,2.8%,19.1%,3.9,13.2*,3.2%,11.7%
O=C(COC(=O)c1cnccn1)NCCc1ccccc1,6.6%,0.0%,-8.7,-3.1,-10.1%,7.6%
Cc1[nH]c2ccccc2c1C(=O)C(=O)NCCc1c[nH]c2ccccc12,-18.8%,-0.8%,-5.2,-3.9,·,·
O=C(Nc1nc2cc3c(cc2s1)OCCO3)c1ccc([N+](=O)[O-])o1,-3.8%,-22.7%,45.4*,47.9*,?,14.3%[46.1 µM]
COc1cccc(-c2nc3ccc(C(=O)NC(C)Cc4cccnc4)cc3o2)c1 (centres undefined),-21.9%,9.1%,28.0*,29.2*,·,·
CC1CCN(C(=O)CN(c2ccc3c(c2)OCO3)S(C)(=O)=O)CC1,20.2%,·,-8.9,8.9,-3.7%,12.9%
